# Targets with a hit are over-represented here; the source holds about 7,900 in all. About 0.6% of all pairs of compound and target were hits. Unmarked numbers belong to inactive results.
# Experiments:
# Assay in all cases: log2 fold change, soluble protein after heating vs DMSO (PISA); higher = thermal stabilisation; K562 cells, 10 uM, 30 min; active = over 0.2 and 3.5 SD of the protein, either way, in both replicates (recomputed)
# [1] = compound: CN1CCN(CCOc2cc(OC3CCOCC3)c3c(Nc4c(Cl)ccc5c4OCO5)ncnc3c2)CC1 [saracatinib]
# Procedure, shortened: (§1)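 For each measurement, 10 μM compound was applied for 30 min to K562 cells at 2×10^6 cells/mL. Aliquots were heated for 3 min across 48°C-58°C, pooled, and extracted in PBS with 0.5% NP-40 at 4°C; the supernatant after 21,000xg for 90 min was soluble protein. This was quantified by TMTpro 16plex LC-MS/MS with channel sums equalised, and thermal stability was reported relative to control samples from duplicates, on a log2 fold-change scale.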
# [2] = compound: CN1CCN(c2nc(C3=C(c4c[nH]c5ccccc45)C(=O)NC3=O)c3ccccc3n2)CC1 [sotrastaurin]
# Procedure, shortened: as §1
# [3] = compound: CN1CC[C@H](c2c(O)cc(O)c3c(=O)cc(-c4ccccc4Cl)oc23)[C@H](O)C1 [alvocidib]
# Procedure, shortened: as §1
# [4] = compound: CN1CCc2c(c3ccccc3n2Cc2ccc(C(=O)NO)cc2)C1 [Tubastatin A]
# Procedure, shortened: as §1
# [5] = compound: CNC(=O)C1=CC=CC=C1NC2=NC(=NC=C2Cl)NC3=C(C=C(C=C3)N4CCOCC4)OC
# Procedure, shortened: as §1
# [6] = compound: CNC(=O)c1ccc(Nc2ncc(C(F)(F)F)c(NCc3nccnc3N(C)S(C)(=O)=O)n2)cc1 [defactinib]
# Procedure, shortened: as §1
# [7] = compound: CNCc1ccc(-c2[nH]c3cc(F)cc4c3c2CCNC4=O)cc1 [rucaparib]
# Procedure, shortened: as §1
# [8] = compound: CNc1nc(-c2ccc3c(N)n[nH]c3c2)cc(N2C[C@@H](C(=O)NC3CCCCC3)CC[C@H]2C)n1
# Procedure, shortened: as §1
# [9] = compound: COC(=O)N[C@@H](C)CNc1nccc(-c2cn(C(C)C)nc2-c2cc(Cl)cc(NS(C)(=O)=O)c2F)n1 [encorafenib]
# Procedure, shortened: as §1
# [10] = compound: COC(=O)[C@H](CCSC)NC(=O)C1=C(C=C(C=C1)NC[C@H](CS)N)C2=CC=CC=C2
# Procedure, shortened: as §1
# UniProt Q9H0C8, sequence (Q9H0C8 whole entry, looked up): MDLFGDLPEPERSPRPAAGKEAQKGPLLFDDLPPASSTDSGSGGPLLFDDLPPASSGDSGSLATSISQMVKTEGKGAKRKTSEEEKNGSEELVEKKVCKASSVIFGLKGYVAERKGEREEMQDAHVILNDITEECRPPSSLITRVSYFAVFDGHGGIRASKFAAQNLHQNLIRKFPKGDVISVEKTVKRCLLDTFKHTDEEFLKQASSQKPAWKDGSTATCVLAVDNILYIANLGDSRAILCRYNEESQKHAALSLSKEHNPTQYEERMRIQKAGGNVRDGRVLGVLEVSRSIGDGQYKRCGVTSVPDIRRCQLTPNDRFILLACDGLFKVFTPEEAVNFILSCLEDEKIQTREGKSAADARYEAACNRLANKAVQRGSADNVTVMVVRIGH
# UniProt Q9H6V9, sequence (Q9H6V9 whole entry, looked up): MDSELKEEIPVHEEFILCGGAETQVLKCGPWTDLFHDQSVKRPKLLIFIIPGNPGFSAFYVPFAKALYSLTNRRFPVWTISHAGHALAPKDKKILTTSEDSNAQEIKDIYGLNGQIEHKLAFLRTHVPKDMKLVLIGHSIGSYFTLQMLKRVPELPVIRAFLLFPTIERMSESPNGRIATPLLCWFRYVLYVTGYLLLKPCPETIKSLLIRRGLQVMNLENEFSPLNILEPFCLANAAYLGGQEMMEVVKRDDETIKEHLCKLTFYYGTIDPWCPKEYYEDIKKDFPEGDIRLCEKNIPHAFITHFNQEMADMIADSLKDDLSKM
# UniProt Q02750, sequence (Q02750 whole entry, looked up): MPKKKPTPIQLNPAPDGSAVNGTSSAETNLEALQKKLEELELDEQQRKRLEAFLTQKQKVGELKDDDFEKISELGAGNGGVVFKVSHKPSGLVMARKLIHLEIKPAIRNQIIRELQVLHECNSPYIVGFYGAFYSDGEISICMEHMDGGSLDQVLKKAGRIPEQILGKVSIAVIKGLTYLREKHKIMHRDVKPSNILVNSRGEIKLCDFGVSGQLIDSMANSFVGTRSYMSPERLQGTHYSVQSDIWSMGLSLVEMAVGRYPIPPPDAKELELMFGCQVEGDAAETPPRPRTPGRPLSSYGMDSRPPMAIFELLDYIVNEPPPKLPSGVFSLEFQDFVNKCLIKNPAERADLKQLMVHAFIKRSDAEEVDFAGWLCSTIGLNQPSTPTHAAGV
# UniProt P51884, sequence (P51884 whole entry, looked up): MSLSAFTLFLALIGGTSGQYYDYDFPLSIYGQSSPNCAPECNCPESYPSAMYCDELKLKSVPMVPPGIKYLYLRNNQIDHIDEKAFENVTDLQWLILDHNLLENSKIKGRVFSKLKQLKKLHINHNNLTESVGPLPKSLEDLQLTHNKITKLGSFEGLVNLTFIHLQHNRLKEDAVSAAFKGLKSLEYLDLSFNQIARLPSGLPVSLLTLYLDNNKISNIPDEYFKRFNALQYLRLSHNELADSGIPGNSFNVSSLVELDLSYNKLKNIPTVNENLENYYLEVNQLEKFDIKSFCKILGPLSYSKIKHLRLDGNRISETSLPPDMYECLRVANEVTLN
# UniProt Q86X29, sequence (Q86X29 whole entry, looked up): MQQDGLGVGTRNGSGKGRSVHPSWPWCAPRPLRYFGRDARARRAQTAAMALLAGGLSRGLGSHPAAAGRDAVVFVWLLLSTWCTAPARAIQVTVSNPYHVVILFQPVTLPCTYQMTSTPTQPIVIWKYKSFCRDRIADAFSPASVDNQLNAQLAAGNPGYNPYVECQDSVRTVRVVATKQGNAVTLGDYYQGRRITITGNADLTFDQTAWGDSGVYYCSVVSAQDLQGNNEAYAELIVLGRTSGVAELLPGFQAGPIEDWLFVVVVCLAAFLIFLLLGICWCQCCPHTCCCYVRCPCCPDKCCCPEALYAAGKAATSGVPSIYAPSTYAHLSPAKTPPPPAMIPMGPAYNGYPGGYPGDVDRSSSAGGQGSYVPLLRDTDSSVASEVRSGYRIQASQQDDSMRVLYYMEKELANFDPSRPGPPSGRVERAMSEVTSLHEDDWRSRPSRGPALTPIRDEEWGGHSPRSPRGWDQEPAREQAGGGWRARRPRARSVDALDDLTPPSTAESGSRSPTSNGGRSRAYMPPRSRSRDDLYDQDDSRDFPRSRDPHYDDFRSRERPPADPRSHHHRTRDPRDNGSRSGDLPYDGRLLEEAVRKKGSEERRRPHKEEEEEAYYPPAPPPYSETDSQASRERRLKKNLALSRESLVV
# UniProt Q9NUN5, sequence (Q9NUN5 whole entry, looked up): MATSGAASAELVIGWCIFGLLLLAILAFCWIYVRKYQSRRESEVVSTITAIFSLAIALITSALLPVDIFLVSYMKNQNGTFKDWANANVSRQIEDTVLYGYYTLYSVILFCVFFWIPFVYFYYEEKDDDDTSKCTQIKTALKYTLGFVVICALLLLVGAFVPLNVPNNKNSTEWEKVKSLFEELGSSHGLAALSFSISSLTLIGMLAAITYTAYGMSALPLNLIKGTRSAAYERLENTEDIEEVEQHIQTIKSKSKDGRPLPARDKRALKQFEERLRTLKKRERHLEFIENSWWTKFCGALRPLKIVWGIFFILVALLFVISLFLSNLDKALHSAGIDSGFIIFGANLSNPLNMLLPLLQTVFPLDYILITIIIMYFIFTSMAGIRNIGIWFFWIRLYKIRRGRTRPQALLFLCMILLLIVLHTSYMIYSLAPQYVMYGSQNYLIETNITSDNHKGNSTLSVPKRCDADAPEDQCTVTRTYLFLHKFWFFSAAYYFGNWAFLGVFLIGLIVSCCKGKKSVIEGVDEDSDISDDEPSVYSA
# UniProt Q8IVT5, sequence (Q8IVT5 whole entry, looked up): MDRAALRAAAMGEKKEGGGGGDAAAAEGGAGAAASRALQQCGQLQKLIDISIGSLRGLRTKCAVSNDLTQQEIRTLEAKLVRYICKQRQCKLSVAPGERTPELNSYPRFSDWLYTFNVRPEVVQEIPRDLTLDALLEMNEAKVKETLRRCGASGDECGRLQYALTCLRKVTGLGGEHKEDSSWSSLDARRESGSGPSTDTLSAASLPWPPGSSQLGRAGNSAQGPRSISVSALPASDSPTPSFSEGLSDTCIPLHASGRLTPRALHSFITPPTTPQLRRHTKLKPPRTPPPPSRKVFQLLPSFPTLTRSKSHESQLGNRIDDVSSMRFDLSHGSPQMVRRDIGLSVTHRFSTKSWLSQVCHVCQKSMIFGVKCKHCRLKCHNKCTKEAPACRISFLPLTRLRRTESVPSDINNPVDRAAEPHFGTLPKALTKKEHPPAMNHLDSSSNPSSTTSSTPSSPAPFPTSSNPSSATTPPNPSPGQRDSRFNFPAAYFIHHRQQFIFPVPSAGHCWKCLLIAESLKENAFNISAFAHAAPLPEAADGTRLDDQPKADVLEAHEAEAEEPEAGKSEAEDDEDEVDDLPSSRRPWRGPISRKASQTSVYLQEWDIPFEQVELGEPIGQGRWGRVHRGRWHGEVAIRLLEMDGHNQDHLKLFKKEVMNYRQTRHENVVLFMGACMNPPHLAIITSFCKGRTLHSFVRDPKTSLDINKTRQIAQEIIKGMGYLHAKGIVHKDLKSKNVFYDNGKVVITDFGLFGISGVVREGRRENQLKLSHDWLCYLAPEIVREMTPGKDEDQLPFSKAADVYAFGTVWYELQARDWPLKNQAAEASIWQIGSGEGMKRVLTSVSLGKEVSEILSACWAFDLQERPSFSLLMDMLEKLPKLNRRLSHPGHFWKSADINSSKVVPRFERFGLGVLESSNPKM
# UniProt Q9BQK8, sequence (Q9BQK8 whole entry, looked up): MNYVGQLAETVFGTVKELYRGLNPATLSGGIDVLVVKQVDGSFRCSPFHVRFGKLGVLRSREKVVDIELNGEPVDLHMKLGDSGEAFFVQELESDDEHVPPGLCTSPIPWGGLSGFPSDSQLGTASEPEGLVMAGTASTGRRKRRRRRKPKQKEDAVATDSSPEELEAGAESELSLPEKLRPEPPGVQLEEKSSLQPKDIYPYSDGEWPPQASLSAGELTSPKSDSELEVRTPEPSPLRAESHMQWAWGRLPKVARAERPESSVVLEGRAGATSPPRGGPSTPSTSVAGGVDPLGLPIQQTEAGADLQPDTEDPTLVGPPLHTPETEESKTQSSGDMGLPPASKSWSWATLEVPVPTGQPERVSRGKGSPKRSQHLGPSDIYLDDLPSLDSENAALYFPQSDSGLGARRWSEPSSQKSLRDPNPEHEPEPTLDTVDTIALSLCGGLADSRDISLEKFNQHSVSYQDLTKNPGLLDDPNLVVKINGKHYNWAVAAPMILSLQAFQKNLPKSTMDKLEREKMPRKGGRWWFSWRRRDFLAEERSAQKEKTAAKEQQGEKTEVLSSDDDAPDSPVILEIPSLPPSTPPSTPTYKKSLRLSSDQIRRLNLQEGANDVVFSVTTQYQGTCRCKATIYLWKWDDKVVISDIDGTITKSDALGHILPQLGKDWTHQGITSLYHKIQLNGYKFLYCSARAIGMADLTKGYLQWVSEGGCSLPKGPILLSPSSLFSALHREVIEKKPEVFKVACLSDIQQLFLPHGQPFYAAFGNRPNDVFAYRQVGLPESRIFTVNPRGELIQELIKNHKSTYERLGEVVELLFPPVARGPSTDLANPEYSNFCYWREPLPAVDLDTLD
Target,log2 fold change [1],log2 fold change [2],log2 fold change [3],log2 fold change [4],log2 fold change [5],log2 fold change [6],log2 fold change [7],log2 fold change [8],log2 fold change [9],log2 fold change [10]
LPIN1 isoform 7 (UniProt Q14693),0.003,-0.093,-0.059,0.041,-0.113,-0.03,-0.054,-0.13,0.009,0.035
IRAK4 (UniProt Q9NWZ3),-0.026,-0.061,-0.106,0.006,0.162,-0.022,0.076,0.01,0.006,-0.071
ILKAP (UniProt Q9H0C8),-0.057,-0.087,-0.152,0.055,-0.021,-0.155,0.011,0.055,0.061,-0.078
KTN1 (UniProt Q86UP2),0.001,-0.07,0.109,0.032,-0.12,0.109,0.155,-0.079,0.137,-0.053
MAGEC2 (UniProt Q9UBF1),0.092,-0.068,-0.034,-0.013,0.015,-0.056,-0.021,-0.082,0.079,0.003
LEMD3 (UniProt Q9Y2U8),-0.014,0.013,-0.057,0.062,0.068,-0.111,0.027,0.039,0.026,-0.075
MFF (UniProt Q9GZY8),0.003,-0.027,-0.06,0.012,-0.127,-0.025,-0.059,-0.078,0.015,0.092
MAP4 (UniProt P27816),0.017,0.019,0.042,-0.029,-0.014,0.016,0.009,-0.029,-0.001,0.031
KPNA6 (UniProt O60684),-0.004,-0.117,-0.073,0.008,0.082,-0.06,0.092,-0.042,0.12,-0.099
INPP5B (UniProt P32019),0.024,-0.079,-0.076,0.07,-0.007,0.112,0.066,0.043,-0.151,0.141
LYPLA2 (UniProt O95372),-0.063,-0.039,-0.126,0.018,0.007,-0.09,-0.041,-0.01,-0.031,0.087
LENG8 (UniProt Q96PV6),-0.112,-0.043,-0.074,-0.021,-0.125,-0.316,0.044,0.133,0.129,-0.133
LPCAT3 (UniProt Q6P1A2),-0.048,-0.14,-0.002,0,0.093,0,-0.074,0.138,-0.026,-0.021
MIEF1 (UniProt L0R8F8),-0.068,-0.008,0.009,0.041,0.008,-0.003,0.024,-0.074,0.008,0.015
MCCC2 (UniProt Q9HCC0),0.033,0.018,0,0.004,-0.274 (active),0.008,0.012,-0.05,-0.033,-0.003
LDAH isoform 2 (UniProt Q9H6V9),0.092,0.035,-0.139,-0.03,-0.001,-0.09,-0.004,-0.043,0.04,-0.063
LRBA (UniProt P50851),0.039,-0.031,-0.054,0.014,-0.012,-0.015,-0.01,-0.023,0.018,-0.002
KSR1 (UniProt Q8IVT5),-0.229,-0.149,-0.135,0.054,-0.061,-0.073,-0.044,0.038,0.081,0.012
MAPRE3 (UniProt Q9UPY8),-0.029,-0.016,-0.091,-0.067,0.025,-0.031,0.02,-0.016,0.017,0.027
LMBRD1 (UniProt Q9NUN5),0.154,0.023,0.042,0.098,0.052,0.047,-0.023,-0.173,0.053,-0.057
MARK2 (UniProt E9PC69),-0.103,-0.555,-0.007,0.278,-1.12 (active),-0.07,0.187,0.037,0.144,-0.028
MAP2K1 (UniProt Q02750),0.02,0.028,-0.05,-0.018,-0.053,-0.011,-0.049,-0.005,0.005,0.009
MIEN1 (UniProt Q9BRT3),0.049,-0.067,-0.141,0.069,-0.002,-0.067,-0.032,-0.019,-0.051,0.129
LUM (UniProt P51884),0.081,0.29,0.047,-0.145,0.085,-0.071,-0.167,0.014,-0.011,0.283
MAP2K7 isoform 4 (UniProt O14733),0.063,0.026,-0.028,-0.002,-0.04,-0.012,0.036,-0.001,0.013,-0.01
LPIN3 isoform 2 (UniProt Q9BQK8),-0.101,0.171,-0.074,0.093,-0.087,-0.022,0.049,0.049,0.051,-0.012
KRAS isoform 2 (UniProt P01116),0.039,0.045,-0.062,-0.036,0.027,0.013,-0.028,0.011,0.043,0.02
LSR (UniProt Q86X29),-0.003,0.023,-0.018,0.012,-0.074,-0.053,-0.023,0.095,0.042,0.031
LUC7L2 (UniProt Q9Y383),0.022,-0.01,-0.246,0.007,-0.304 (active),-0.267 (active),-0.077,-0.047,0.065,0.03
